From PMC8384837, “Expanding the binding specificity for RNA recognition by a PUF domain”

biological target: PUM1 PUF domain R5-GIR (Homo sapiens, UniProt Q14671 828-1176, C1007G;R1008I;Q1011R); test: yeast three-hybrid, YBZ-1, SC-Leu-His + 0.5 mM 3-AT, 4 days; settings: tags: N-Gal4 AD-HA kept; label: inside an RPR1-promoter hybrid RNA with tandem MS2 sites; ssRNA
In short: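 Pumilio-1 PUF domain libraries, randomized (NNK) at the three base-contacting residues of each repeat, were co-expressed with matching RNA elements from a centromeric plasmid in strain YBZ-1 (LexA–MS2 coat fusion, HIS3 reporter). Transformants were plated on SC-Leu (input) and SC-Leu-His + 0.5 mM 3-AT (selection) for four days, and repeat regions were PCR-amplified and Illumina-sequenced. The interaction score is the log2 change in variant frequency from input to selection, with pseudocount 1 where absent.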

| Sequence | binding signal |
| --- | --- |
| GGCUAGAACUAGUGGAUCCCCCGGCGCCCGGCGGCUCGAGCCCGGGUAAGUGUCAAUAGUCUGCAUGCCGCCGGGCGCCAUGCCUGCAGGUCGACUCUAGAAAACAUG | 4.37 log2 enrichment (interaction score) |
| GGCUAGAACUAGUGGAUCCCCCGGCGCCCGGCGGCUCGAGCCCGGGUAAGUGUAAAUAGUCUGCAUGCCGCCGGGCGCCAUGCCUGCAGGUCGACUCUAGAAAACAUG | 2.43 log2 enrichment (interaction score) |
| GGCUAGAACUAGUGGAUCCCCCGGCGCCCGGCGGCUCGAGCCCGGGUAAGUGUUAAUAGUCUGCAUGCCGCCGGGCGCCAUGCCUGCAGGUCGACUCUAGAAAACAUG | 1.6 log2 enrichment (interaction score) |
